Active and inactive are the calls of the source.
How the values were obtained:
[1] = target: Albumin (Bos taurus) (UniProt P02769); assay: compounds binding labelled BSA control protein – biochemical, small-molecule microarray, Alexa647 label, 635/667 nm fluorescence, artefact control for SMM control protein annotation, profiling panel (AID 1118); settings: BSA-A647 binding, fluorescence 635 nm, higher = more signal;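 further: score merges 667 nm emission intensity and signal-to-noise per printed compound spot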
[2] = probe aXIP binding to arrayed compounds – biochemical, NeuroSMM set, 635/667 nm fluorescence, primary screen (AID 1119); settings: small-molecule microarray, higher = more signal, called active from +8 up or from −8 down;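 further: probe is the protein aXip251-270 applied at 1 µg/mL to compound-printed slides; binding of probe to printed compounds measured as 667 nm fluorescence plus signal to noise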
[3] = probe aNOTCH3 binding on compound microarray – biochemical, small-molecule microarray, 635/667 nm fluorescence, primary screen (AID 1120); settings: higher = more signal;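 further: probe is a biotin-tagged antibody raised against NOTCH3 rather than NOTCH3 protein; score merges spot fluorescence near 667 nm with spot signal to noise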
[4] = probe aNOTCH2 binding on compound microarray – biochemical, small-molecule microarray, 635/667 nm fluorescence, primary screen (AID 1121); settings: higher = more signal;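 further: score merges feature fluorescence read at 667 nm with its signal to noise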
[5] = target: Carbonic anhydrase 2 (Homo sapiens) (UniProt P00918); assay: compounds binding carbonic anhydrase 2 – biochemical, small-molecule microarray, Alexa647-labelled CAII, profiling panel (AID 1122); settings: CAII-A647 binding fluorescence, higher = more signal
[6] = COS7 lysate on small-molecule microarray, probe aHis, 635 nm (AID 1123); settings: COS7 cell lysate, fluorescence, higher = more signal;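 further: z-score combines 667nm fluorescence intensity with signal-to-noise per printed compound spot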
[7] = probe aLAP1 signal on lysate-treated microarray – cell lysate, small-molecule microarray, COS7 lysate, primary screen (AID 1124); settings: probe aLAP1, fluorescence, higher = more signal;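 further: lysate comes from COS7 cells expressing LAP1 and is applied at 0.3 µg/mL; score merges spot fluorescence near 667 nm with signal-to-noise over triplicate slides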
[8] = tested on: Sam68 (KHDRBS1); assay: compounds binding KHDRBS1 protein – biochemical, small-molecule microarray, 635 nm fluorescence, primary screen (AID 1125); settings: higher = more signal;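 further: score merges 667 nm channel intensity with signal to noise over triplicate slides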
[9] = tested on: Chordin-like protein 2 (CHRDL2); assay: compounds binding chordin-like 2 – biochemical, small-molecule microarray, 635 nm fluorescence, primary screen (AID 1126); settings: fluorescence 635 nm, higher = more signal;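 further: printed compound slides probed with Chrdl2 protein at 4 µg/mL for 1 h at 4 C; score merges 667 nm emission intensity with signal to noise over three replicate slides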
[10] = target: Concanavalin-A (Canavalia ensiformis) (UniProt P02866); assay: compounds binding concanavalin A lectin – biochemical, small-molecule microarray, Alexa647 label, 635 nm, artefact control for SMM control protein annotation, primary screen (AID 1127); settings: ConA-A647 binding fluorescence, higher = more signal;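 further: z combines 667 nm emission intensity with signal-to-noise across three replicate slides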
[11] = compounds binding Alexa647 anti-His antibody – biochemical, small-molecule microarray, 635 nm fluorescence, artefact control for SMM control protein annotation, primary screen (AID 1128); settings: higher = more signal;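 further: score merges feature fluorescence with signal-to-noise for each printed compound spot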
[12] = tested on: Human papillomavirus type 1a E7 protein (residues 1-88); assay: HPV1a E7 small-molecule binders, primary screen, biochemical, small-molecule microarray, residues 1-88, 635 nm (AID 1129); settings: small-molecule microarray binding, fluorescence 635 nm; higher = more signal
[13] = target: Focal adhesion kinase 1 (Homo sapiens) (UniProt Q05397); assay: PTK2 protein binding on printed compound slides – biochemical, small-molecule microarray, 635/667 nm fluorescence, BSA, DTT, primary screen (AID 1130); settings: 635 nm fluorescence, higher = more signal;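 further: composite of spot emission at 667 nm and signal to noise over triplicate slides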
[14] = tested on: Fibrinogen (Alexa647-labelled); assay: Alexa647-fibrinogen binding to printed small molecules – biochemical, small-molecule microarray, 635/667 nm fluorescence, artefact control for SMM control-protein annotation, profiling panel (AID 1131); settings: fibrinogen-A647 binding fluorescence, higher = more signal;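 further: z-score merges 667 nm fluorescence with per-spot signal-to-noise over triplicate slides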
[15] = target: Follistatin (Homo sapiens) (UniProt P19883); assay: FST protein binding to printed compounds – biochemical, small-molecule microarray, 635/667 nm fluorescence, primary screen (AID 1132); settings: 635 nm fluorescence, higher = more signal
[16] = target: Fibroblast growth factor 2 (Homo sapiens) (UniProt P09038); assay: basic fibroblast growth factor binding to printed compounds – biochemical, small-molecule microarray, 635/667 nm fluorescence, primary screen (AID 1133); settings: FGF2, fluorescence 635/667, higher = more signal
[17] = JC-1 mitochondrial potential readout, lung cancer cells – cell-based, A549, JC-1 fluorescence, basal, 24 h, 100 nL, profiling panel (AID 1138); settings: higher = more signal;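 further: A549 lung adenocarcinoma cells under basal conditions with no added stimulus; test concentration not given here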
[18] = tested on: Lefty1; assay: Lefty1 protein binding to printed compounds – biochemical, small-molecule microarray, 635/667 nm fluorescence, primary screen (AID 1139); settings: fluorescence 635/667, higher = more signal
[19] = tested on: wheat germ agglutinin (Triticum aestivum), Alexa647-labelled; assay: Alexa647-WGA lectin binding to printed small molecules – biochemical, small-molecule microarray, 635/667 nm fluorescence, artefact control for SMM control-protein annotation, profiling panel (AID 1140); settings: WGA-A647 binding, 635 nm fluorescence, higher = more signal;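 further: score merges 667 nm feature emission with signal to noise over triplicate slides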
[20] = target: Luciferin 4-monooxygenase (Photinus pyralis) (UniProt P08659); assay: inhibition of purified Photinus pyralis luciferase – biochemical, luminescence, purified enzyme, 2006 set, primary screen (AID 1141); settings: purified firefly luciferase, SteadyGlo luminescence, 30 min; higher = more signal, called active from +8 up or from −8 down;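 further: cell-free assay with purified firefly luciferase at 100 ng per well in PBS; test concentration not given here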
Luciferin 4-monooxygenase (Photinus pyralis), sequence (P08659 whole entry, looked up): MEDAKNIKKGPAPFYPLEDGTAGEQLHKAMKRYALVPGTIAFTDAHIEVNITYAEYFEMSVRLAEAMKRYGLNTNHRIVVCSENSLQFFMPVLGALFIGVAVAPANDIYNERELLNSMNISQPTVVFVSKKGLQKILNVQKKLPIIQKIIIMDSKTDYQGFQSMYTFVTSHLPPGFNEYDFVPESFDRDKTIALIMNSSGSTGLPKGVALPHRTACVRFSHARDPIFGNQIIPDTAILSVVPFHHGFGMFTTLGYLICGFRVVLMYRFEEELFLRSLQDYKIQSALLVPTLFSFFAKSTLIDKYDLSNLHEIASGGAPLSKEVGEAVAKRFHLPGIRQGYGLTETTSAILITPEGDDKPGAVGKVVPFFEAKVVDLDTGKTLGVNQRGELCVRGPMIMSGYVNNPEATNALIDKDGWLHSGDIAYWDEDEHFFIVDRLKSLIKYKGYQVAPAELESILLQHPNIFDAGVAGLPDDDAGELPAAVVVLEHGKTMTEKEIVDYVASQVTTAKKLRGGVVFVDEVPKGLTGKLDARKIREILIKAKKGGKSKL

Focal adhesion kinase 1 (Homo sapiens), sequence (Q05397 whole entry, looked up): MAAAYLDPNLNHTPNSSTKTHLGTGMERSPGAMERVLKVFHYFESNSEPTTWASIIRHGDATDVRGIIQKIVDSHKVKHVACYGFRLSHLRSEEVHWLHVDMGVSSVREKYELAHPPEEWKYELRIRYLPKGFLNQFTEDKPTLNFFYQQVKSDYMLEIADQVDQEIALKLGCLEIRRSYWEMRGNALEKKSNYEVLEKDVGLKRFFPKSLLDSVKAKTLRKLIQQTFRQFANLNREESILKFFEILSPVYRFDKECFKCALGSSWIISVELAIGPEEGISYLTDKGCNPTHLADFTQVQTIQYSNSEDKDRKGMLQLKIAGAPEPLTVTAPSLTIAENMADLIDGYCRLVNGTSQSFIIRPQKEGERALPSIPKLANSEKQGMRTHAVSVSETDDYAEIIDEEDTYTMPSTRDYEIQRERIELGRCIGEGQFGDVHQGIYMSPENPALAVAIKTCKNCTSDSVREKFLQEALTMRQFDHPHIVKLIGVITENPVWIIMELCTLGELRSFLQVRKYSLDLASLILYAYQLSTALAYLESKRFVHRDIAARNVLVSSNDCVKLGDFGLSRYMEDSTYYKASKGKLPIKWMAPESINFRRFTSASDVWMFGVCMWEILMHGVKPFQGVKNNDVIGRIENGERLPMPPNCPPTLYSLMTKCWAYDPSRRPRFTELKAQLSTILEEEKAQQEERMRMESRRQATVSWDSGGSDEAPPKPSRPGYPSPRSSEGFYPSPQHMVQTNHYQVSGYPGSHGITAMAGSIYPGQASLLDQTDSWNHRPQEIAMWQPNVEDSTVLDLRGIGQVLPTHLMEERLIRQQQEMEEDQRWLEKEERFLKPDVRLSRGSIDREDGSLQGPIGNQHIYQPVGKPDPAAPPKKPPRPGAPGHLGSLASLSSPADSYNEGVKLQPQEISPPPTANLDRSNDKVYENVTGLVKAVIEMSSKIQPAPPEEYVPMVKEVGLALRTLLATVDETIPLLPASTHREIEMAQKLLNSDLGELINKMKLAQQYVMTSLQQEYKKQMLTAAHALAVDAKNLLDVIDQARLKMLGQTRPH
Concanavalin-A (Canavalia ensiformis), sequence (P02866 whole entry, looked up): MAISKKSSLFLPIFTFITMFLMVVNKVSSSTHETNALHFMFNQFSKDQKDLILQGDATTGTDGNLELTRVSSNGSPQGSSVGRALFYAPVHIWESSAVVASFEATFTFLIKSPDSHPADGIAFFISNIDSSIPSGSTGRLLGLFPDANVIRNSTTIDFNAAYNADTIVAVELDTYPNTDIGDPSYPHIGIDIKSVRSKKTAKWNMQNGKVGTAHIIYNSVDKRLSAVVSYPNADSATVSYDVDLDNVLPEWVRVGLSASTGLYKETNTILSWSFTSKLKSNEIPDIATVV
Albumin (Bos taurus), sequence (P02769 whole entry, looked up): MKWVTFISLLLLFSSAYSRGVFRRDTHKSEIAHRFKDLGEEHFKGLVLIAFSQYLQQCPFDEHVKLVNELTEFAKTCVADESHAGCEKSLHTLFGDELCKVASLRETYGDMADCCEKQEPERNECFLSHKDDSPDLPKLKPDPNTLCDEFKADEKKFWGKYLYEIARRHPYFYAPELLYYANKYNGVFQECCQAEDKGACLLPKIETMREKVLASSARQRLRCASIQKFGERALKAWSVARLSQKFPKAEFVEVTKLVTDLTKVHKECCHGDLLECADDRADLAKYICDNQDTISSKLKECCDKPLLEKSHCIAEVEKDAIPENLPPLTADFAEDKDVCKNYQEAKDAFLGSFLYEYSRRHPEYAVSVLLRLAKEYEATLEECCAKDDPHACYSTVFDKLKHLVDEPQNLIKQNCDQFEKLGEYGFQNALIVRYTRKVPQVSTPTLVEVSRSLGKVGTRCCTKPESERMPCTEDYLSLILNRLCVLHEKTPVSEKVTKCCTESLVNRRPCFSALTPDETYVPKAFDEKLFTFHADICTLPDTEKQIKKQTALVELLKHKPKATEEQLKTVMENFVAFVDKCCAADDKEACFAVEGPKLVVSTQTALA
Fibroblast growth factor 2 (Homo sapiens), sequence (P09038 whole entry, looked up): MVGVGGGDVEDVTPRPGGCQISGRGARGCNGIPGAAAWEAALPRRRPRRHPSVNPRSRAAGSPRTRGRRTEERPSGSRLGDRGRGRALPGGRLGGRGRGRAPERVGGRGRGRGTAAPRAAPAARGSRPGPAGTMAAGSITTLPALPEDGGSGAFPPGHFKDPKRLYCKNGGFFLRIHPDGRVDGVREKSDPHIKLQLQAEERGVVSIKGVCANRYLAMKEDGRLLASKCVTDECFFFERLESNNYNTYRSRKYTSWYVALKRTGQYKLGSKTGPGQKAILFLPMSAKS
Follistatin (Homo sapiens), sequence (P19883 whole entry, looked up): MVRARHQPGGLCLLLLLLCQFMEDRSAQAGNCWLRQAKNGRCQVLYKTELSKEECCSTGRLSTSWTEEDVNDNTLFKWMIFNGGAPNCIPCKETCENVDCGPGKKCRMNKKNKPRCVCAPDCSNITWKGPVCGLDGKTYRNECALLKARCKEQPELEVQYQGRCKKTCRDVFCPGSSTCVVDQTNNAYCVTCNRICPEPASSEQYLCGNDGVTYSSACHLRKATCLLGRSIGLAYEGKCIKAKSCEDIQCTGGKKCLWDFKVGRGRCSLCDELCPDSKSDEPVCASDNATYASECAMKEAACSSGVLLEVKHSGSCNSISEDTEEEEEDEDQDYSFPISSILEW

Compound | composite z-score [1] | composite Z-score [2] | composite z-score [3] | composite z-score [4] | composite z-score [5] | composite z-score [6] | composite z-score [7] | composite z-score [8] | composite z-score [9] | composite z-score [10] | composite z-score [11] | composite z-score [12] | composite z-score [13] | composite z-score [14] | composite z-score [15] | composite z-score [16] | z-score [17] | composite z-score [18] | composite z-score [19] | z-score [20]
C=C(/C=C/CNS(=O)(=O)c1ccc(C)cc1)[C@H](O)[C@H]1CCCN1S(=O)(=O)c1ccccc1[N+](=O)[O-] | 0.699 | -0.327 (inactive) | -0.0932 | -0.138 | 0.305 | 0.0646 | 0.394 | 0.0808 | 0.547 | 0.0635 | -0.394 | 0.237 | 0.0627 | 0.53 | 0.933 | 0.891 | 0.381 | 0.887 | 0.299 | -0.83 (inactive)
Cc1ccc(S[C@]2(C(=O)O)CC(=O)N(Cc3ccccc3Cl)[C@@H]2c2ccc(CO)cc2)cc1 | 0.489 | -0.173 (inactive) | -0.159 | -0.0519 | 0.75 | 1.72 | 0.591 | -0.503 | -0.828 | -0.503 | -0.24 | -0.558 | -0.299 | -0.271 | -0.83 | -0.26 | -0.939 | -1.26 | 0.478 | -0.999 (inactive)
O=C1OC[C@@H](c2ccccc2)N2CC(/C=C/c3ccccc3)=CC12 (stereo not given in full) | 0.0154 | 0.142 (inactive) | -0.36 | -0.189 | 0.453 | -0.428 | 0.133 | -1.57 | -0.713 | -0.044 | -0.206 | 0.725 | -0.542 | -0.593 | -1.29 | -1.45 | 0.0121 | -1.58 | -0.408 | 0.0761 (inactive)
O=C1NC(=O)C2C1C=CC(C(O)c1cc(C(F)(F)F)cc(C(F)(F)F)c1)N2Nc1ccc(Cl)cc1Cl (stereo not given) | 0.839 | 0.809 (inactive) | 0.0833 | -0.0703 | 0.583 | 2.45 | 0.554 | -0.163 | -0.464 | -0.415 | 0.864 | 1.05 | 0.46 | -0.607 | 0.109 | -0.544 | -0.836 | -1.03 | 0.802 | 0.172 (inactive)
CCOC(=O)[C@H]1C/C=C/C[C@H](C(=O)OCC)C(=O)O[C@H]2[C@@H](OC)O[C@H](CO)[C@@H](OC(=O)CCc3ccccc3)[C@@H]2OC1=O | 0.191 | 0.476 (inactive) | 0.996 | 0.0519 | -0.207 | -0.188 | 0.715 | -0.378 | -0.203 | -0.233 | 0.522 | -0.267 | -0.542 | 0.0772 | -0.502 | -0.924 | 3.06 | -0.172 | -0.185 | 0.418 (inactive)
CN(C)CCCNC(=O)[C@@H]1c2ccccc2C(=O)N(Cc2ccc(OC(F)(F)F)cc2)[C@H]1c1ccc(CO)cc1 | -0.298 | 0.729 (inactive) | 0.0469 | -0.115 | 0.398 | 1.4 | 0.602 | 1.26 | 0.151 | 0.675 | 0.21 | 0.701 | 0.0807 | 0.18 | 1.18 | -0.22 | 0.311 | 0.9 | -0.374 | 1.15 (inactive)
C=C(COC)/C(=C/C[C@@H](OC(=O)c1ccncc1)c1ccc(OCCO)cc1)c1cnc2ccccc2c1 | 0.646 | -0.41 (inactive) | 0.321 | -0.0804 | 0.854 | 0.514 | 0.39 | 1.31 | 1.53 | 1.15 | 0.866 | 1.13 | 0.0089 | 0.94 | 1.46 | 1.74 | 0.703 | 1.49 | 0.798 | -2.4 (inactive)
C=C[C@H](COC(C)=O)NS(=O)(=O)c1ccc(Br)cc1 | 0.0793 | 0.131 (inactive) | -0.217 | -0.106 | -0.111 | -0.0413 | -0.0354 | -0.603 | 1.14 | 0.43 | 0.207 | -0.575 | -0.0533 | 0.382 | 1.27 | -0.0651 | 0.695 | 0.17 | 0.146 | -0.503 (inactive)
O=C1O[C@@H](c2ccccc2)[C@@H](c2ccccc2)N2[C@@H](c3ccccc3OCCO)[C@]3(C(=O)Nc4ccc(C#CC5=CCCCC5)cc43)[C@@H](C(=O)NC[C@H](O)c3ccccc3)[C@H]12 | 0.402 | -0.584 (inactive) | 0.0522 | -0.124 | 0.211 | 0.363 | 0.182 | 1.28 | 0.478 | 1.04 | 1.08 | 1.13 | 0.0363 | 0.883 | 0.961 | 1.51 | -1.69 | 1.02 | -0.186 | -1.32 (inactive)

From PubChem BioAssay
